Screening results (PubChem BioAssay)
Compounds with a hit are over-represented: about 12% of the library has one in this group of screens.
JMJD2A Tudor = qHTS Assay for Inhibitors of JMJD2A-Tudor Domain. AlphaScreen JMJD2A-Tudor / H3K4me3 peptide binding. Potency, µM (series often up to 114 µM), hits mostly inhibitors. 4.4% of 390,000 active; also: nearly all actives have a fitted effect of over 50% in size
Sfp PPTase inh = qHTS Assay for Inhibitors of Bacillus subtilis Sfp phosphopantetheinyl transferase (PPTase). Potency, µM, actives largely listed as inhibitors. Biochemical Sfp PPTase activity, qHTS. 4'-phosphopantetheinyl transferase ffp (Bacillus subtilis), Q9F4F7. 3.5% of 310,000 active;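 also: the enzyme is Sfp with the accession as filed and its product quenches rhodamine fluorescence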
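Fluorescence-quenching assay: 15 nM Sfp-PPTase preincubated 15 min at room temperature with compound, then 5 uM rhodamine-CoA and 12.5 uM BHQ-2-labelled YbbR peptide added. Fluorescence (ex 525/em 598 nm) read at start and after 30 min; difference gives rate.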
BAZ2B block = qHTS Assay for Inhibitors of BAZ2B; Bromodomain adjacent to zinc finger domain protein 2B (Homo sapiens), Q9UIF8; AID 504333, 2011; AlphaScreen BAZ2B-H3K14Ac peptide displacement; Potency, µM (highest dose often 114 µM), hits mostly inhibitors; 4.4% of 360,000 active; also: nearly all actives have a fitted effect of over 60% in size
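Complex of BAZ2B and biotin-H3K14Ac (50 nM apiece) forms over 30 min at RT, then faces library compounds up to 110 uM for another 30 min; AlphaScreen beads added, 20 min dark incubation, luminescence read.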
G9a inh = qHTS Assay for Inhibitors of Histone Lysine Methyltransferase G9a | 8.8% of 350,000 active | G9a H3K9 monomethylation, AlphaScreen, 2 h | AID 504332, 2011 | Potency, µM (highest dose often 102 µM), most hits filed as inhibitors | Histone-lysine N-methyltransferase EHMT2 (Homo sapiens), Q96KQ7; also: nearly all actives have a fitted effect of over 75% in size
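Readings reflect AlphaScreen signal from monomethyl-H3K9 antibody detection. HMT at 20 nM; substrate b-H3K9 500 nM; cofactor SAM 20 uM; 2 h RT reaction; compounds tested as titrations in qHTS with 15 min preincubation.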
HP1b binding inh = HTS for Inhibitors of HP1-beta Chromodomain Interactions with Methylated Histone Tails | Chromobox protein homolog 1 (Homo sapiens), P83916 | AlphaScreen HP1-beta / biotin-H3K9me3 peptide binding | Potency, µM (series often up to 114 µM), hits mostly inhibitors | 0.56% of 390,000 active; also: nearly all actives have a fitted effect of over 70% in size
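Compound inhibition of the preformed complex between 50 nM HP1-beta and 50 nM biotinylated H3K9me3 peptide was read by AlphaScreen. Buffer was PBS pH 7.4 with 0.01% Tween-20. Incubations ran 30 min at room temperature, with 10 ug/mL donor/acceptor beads.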
Each line names hits and unclear results; the compound was inactive in the other large screens. Calls follow the shape of the dose curve; as a rule, active = well fitted curve in the direction sought with a large enough effect; inconclusive = small, poorly fitted or top-dose-only effect, or another doubt; inactive = no such curve, though single readings can be large; an effect the other way counts as inactive or inconclusive.

CC(=O)N(Cc1ccccn1)Cc1ccco1	none (no result: G9a inh)
COc1ccc(CNC(=O)CCS(=O)(=O)c2cc3c4c(c2)CCN4C(=O)CC3)cc1	none (no result: Sfp PPTase inh)
Cc1ccc2c(c1)cc(CN(Cc1cccs1)C(=O)c1ccco1)c1nnnn12	JMJD2A Tudor 28µM, HP1b binding inh inconclusive
COc1cc(CSc2ncn[nH]2)c(OC)cc1CSc1ncn[nH]1	none
CCCCn1c(N)c(N(CC)C(=O)c2ccc(Cl)c(Cl)c2)c(=O)[nH]c1=O	none
N#CC1=C(N)S[C@@H](C(=O)c2ccc(F)cc2)[C@@H]1c1cccs1	JMJD2A Tudor inconclusive, Sfp PPTase inh inconclusive, BAZ2B block inconclusive, G9a inh 10µM
O=C(CN1C(=O)COc2ccccc21)N1CCCc2ccccc21	none
CCC(=O)Nc1nc(-c2ccc3c(c2)OCCO3)cs1	none
CS(=O)(=O)C1=NSC2=NC(=O)/C(=C\c3ccc(OC(=O)c4ccco4)c(Br)c3)C(=N)N21	JMJD2A Tudor inconclusive, BAZ2B block 56µM, G9a inh 20µM
O=C(O)CCC(=O)NNc1nc2ccccc2nc1-c1ccccc1	Sfp PPTase inh 56.2µM (no result: G9a inh)
O=C(CSc1ncccc1C(=O)O)c1ccccc1	JMJD2A Tudor inconclusive, Sfp PPTase inh inconclusive, G9a inh inconclusive (no result: BAZ2B block)
Cc1cc(C)c(NC(=O)Cn2nnc(C(=O)NCc3ccc4c(c3)OCO4)c2N)c(C)c1	JMJD2A Tudor 56.2µM
Cc1ccc(C)c(NC(=O)CN(C)C(=O)c2sccc2C)c1	none (no result: Sfp PPTase inh)
N#CCCn1cc(/C=C2\NC(=S)N(c3ccccc3)C2=O)c(-c2ccc(-c3ccccc3)cc2)n1	none
COc1cccc(-n2c(C)cc(/C=C3\C(=N)N4N=C(CC(=O)N5CCOCC5)SC4=NC3=O)c2C)c1	BAZ2B block 50µM
Cc1nnc2sc(SCC(=O)Nc3ccc(Cl)cc3)nn2c1=O	JMJD2A Tudor inconclusive, BAZ2B block 39.8µM
Cc1cccc(/C=C/C(=O)c2ccc(NC3=NCCCS3)cc2)c1	JMJD2A Tudor 44.7µM, BAZ2B block inconclusive, G9a inh inconclusive
Cc1nn(C(C)c2n[nH]c(=S)n2-c2cccc(Cl)c2)c(C)c1[N+](=O)[O-] (stereo not drawn)	JMJD2A Tudor inconclusive, G9a inh 3.55µM
Cc1cccc(NC(=O)C2C3C=CC(O3)C2C(=O)O)c1C (stereo not drawn)	G9a inh 35.5µM
Cc1ccccc1CN1C[C@@H]2C[C@@H](c3cnc(N4CCOCC4)s3)N3CCC[C@@]23C1=O	Sfp PPTase inh 50.1µM, G9a inh 35.5µM
COc1ccc(/C=C/C(=O)N/C(=C\c2ccco2)C(=O)NCCc2nc3ccccc3[nH]2)cc1	JMJD2A Tudor inconclusive, Sfp PPTase inh inconclusive, BAZ2B block inconclusive, G9a inh 44.7µM
CC1Sc2ccc(C(=O)Nc3ccc(S(=O)(=O)N(C)C)cc3)cc2NC1=O (stereo not drawn)	G9a inh 32µM (no result: Sfp PPTase inh)
COc1cc(/C=N/NS(=O)(=O)c2ccc3ccccc3c2)ccc1OCc1ccc(C(=O)O)cc1	G9a inh 50µM
CCOC(=O)c1c(-c2ccco2)csc1NC(=O)COC(=O)c1cnc(C)cn1	JMJD2A Tudor inconclusive, BAZ2B block 50µM, HP1b binding inh inconclusive (no result: Sfp PPTase inh)
Cc1n[nH]c(=S)n1-c1ccccc1	JMJD2A Tudor 89µM (no result: G9a inh)
C[n+]1cc(C(=O)N2CCCCC2)ccc1/C=C/c1c[nH]c2ccccc12	JMJD2A Tudor inconclusive, BAZ2B block inconclusive (no result: G9a inh)
COc1ccc(CN(C)CC(=O)NC(C)c2ccccc2)c(OC)c1 (stereo not drawn)	JMJD2A Tudor 1.8µM, BAZ2B block 56µM, G9a inh inconclusive, HP1b binding inh inconclusive
Cc1ccc2nc(N(Cc3cccnc3)C(=O)C3CCCCC3)sc2c1	none (no result: Sfp PPTase inh)
N=c1c2c(ncn1Cc1ccco1)Oc1ccc3ccccc3c1C2c1ccccc1 (stereo not drawn)	JMJD2A Tudor inconclusive, Sfp PPTase inh 22µM, BAZ2B block 45µM, G9a inh inconclusive, HP1b binding inh inconclusive
